Each compound was assayed against Glucocorticoid receptor (Homo sapiens) (UniProt P04150) (assay: GR-GFP Redistribution (AID 450)). Conditions: U2OS GR-GFP nuclear translocation, laser cytometry, 2 h; series mostly up to 20.6 µM;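 active means compounds whose dose series gives a full or clear partial fitted curve of increased nuclear translocation; inconclusive means weak partial curve or effect only at the top dose; inactive means no dose-dependent translocation response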.
Potency means the concentration at half of the fitted maximal effect.

Chain of Glucocorticoid receptor (Homo sapiens) (P04150 whole entry, looked up): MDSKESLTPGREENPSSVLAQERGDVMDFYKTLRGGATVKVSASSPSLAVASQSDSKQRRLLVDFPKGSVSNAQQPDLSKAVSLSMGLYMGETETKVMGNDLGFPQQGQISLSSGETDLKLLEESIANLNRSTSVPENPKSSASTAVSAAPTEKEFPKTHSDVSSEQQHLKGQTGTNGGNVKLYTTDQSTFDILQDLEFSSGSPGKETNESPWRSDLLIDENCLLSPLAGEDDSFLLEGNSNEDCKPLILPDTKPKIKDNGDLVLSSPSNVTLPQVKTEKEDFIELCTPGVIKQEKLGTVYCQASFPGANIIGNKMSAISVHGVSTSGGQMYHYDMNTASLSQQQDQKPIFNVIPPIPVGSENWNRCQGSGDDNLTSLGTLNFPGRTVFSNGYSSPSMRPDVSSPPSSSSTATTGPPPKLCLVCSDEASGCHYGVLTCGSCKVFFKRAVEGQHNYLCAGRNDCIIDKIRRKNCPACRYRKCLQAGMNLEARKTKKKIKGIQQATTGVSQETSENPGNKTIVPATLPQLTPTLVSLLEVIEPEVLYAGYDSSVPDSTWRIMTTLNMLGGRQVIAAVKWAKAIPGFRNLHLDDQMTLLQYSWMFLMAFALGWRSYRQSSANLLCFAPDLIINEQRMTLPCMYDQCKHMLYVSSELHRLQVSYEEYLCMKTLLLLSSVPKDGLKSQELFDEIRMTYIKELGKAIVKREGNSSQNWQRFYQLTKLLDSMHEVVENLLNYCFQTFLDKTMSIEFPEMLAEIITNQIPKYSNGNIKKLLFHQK

Potency, inactive:
O=C1CCC(=O)N1CN(C(=O)c1ccco1)c1ccc(Cl)c(Cl)c1 > 20.6 µM
Cn1c(=O)c2c3c(sc2n2c(SCC(N)=O)nnc12)CC(C(C)(C)C)CC3 (configuration not stated) > 20.6 µM
Cc1ccccc1N1C(=O)C2ON(c3ccccc3)C(c3ccncc3)C2C1=O (configuration not stated) > 20.6 µM
c1ccc(Cc2nn[nH]n2)cc1 > 20.6 µM
Cc1cc(=O)oc(C)c1C(=O)n1nc(C)c2c1C[C@@H]1[C@H]2C1(C)C > 20.6 µM
C=CCN1C(=O)CC(C(=O)NC)SC1=Nc1ccc(C(=O)OCC)cc1 (configuration not stated) > 20.6 µM
CC(=O)Nn1cnc2c(c1=O)C1(CCCC1)Cc1ccccc1-2 > 20.6 µM
CC(=O)C1=C(O)C(=O)N(c2cccc(C(=O)O)c2)C1c1ccc(F)cc1 (configuration not stated) > 20.6 µM
O=C1CCCN1c1ccc(S(=O)(=O)NCc2ccco2)cc1 > 20.6 µM
CC(C)N1CCc2c(sc(N)c2C#N)C1 > 20.6 µM
COc1c(O)ccc2cnn(-c3ccccc3C)c(=O)c12 > 20.6 µM
Cc1cc(C)n(C(=O)CSc2nc3ccccc3o2)n1 > 20.6 µM
CC1(C)Cc2c(c(-c3ccccc3)nc(N3CCCC3)c2C(N)=O)CO1 > 20.6 µM
COc1ccc(CCNC2CC(C)N(C)CC2C)cc1OC (configuration not stated) > 20.6 µM
Cc1cc(C)cc(-n2c3nc4ccccc4nc3c3c(=O)n(Cc4ccco4)cnc32)c1 > 20.6 µM
CC(=O)C1=C(O)C(=O)N(c2cccc(C(=O)O)c2)C1c1ccccc1F (configuration not stated) > 20.6 µM
CCCCC(CCC(=O)Nc1ccc(C(=O)OC)cc1)C(=O)O (configuration not stated) > 20.6 µM
COc1ccc(C(=O)c2ccc(N3CCOCC3)cc2)c(OC)c1 > 20.6 µM
COc1ccc(Cn2c(CCCO)nc3ccccc32)cc1OC > 20.6 µM
COc1ccc(/C(O)=C2/C(=O)C(=O)N(CCN(C)C)C2c2ccccn2)cc1OC (configuration not stated) > 20.6 µM
CCCCCOc1ccccc1C(=O)NCCCC(=O)O > 20.6 µM
Cn1c(OCc2cccnc2)nc2c1c(=O)n(Cc1ccc(Cl)cc1)c(=O)n2C > 20.6 µM
O=C1C2ON(c3ccccc3)C(c3cccnc3)C2C(=O)N1c1ccccc1 (configuration not stated) > 20.6 µM
CCc1cccc(C)c1N(C(=O)Cn1c(=O)[nH]c2ccccc21)C(C)COC (configuration not stated) > 20.6 µM
Cn1c(=O)[nH]c(=O)c2c1nc(N(CCO)Cc1ccccc1)n2Cc1ccccc1Cl > 20.6 µM
O=C1C2ON(c3ccccc3)C(c3ccncc3)C2C(=O)N1c1ccccc1 (configuration not stated) > 20.6 µM
O=S(=O)(/C=C/c1ccccc1)Nc1ccc2c(c1)OCO2 > 20.6 µM
